DT40 TDP1 no CPT – qHTS for Inhibitors of human tyrosyl-DNA phosphodiesterase 1 (TDP1): qHTS in cells in absence of CPT; 15% of 420,000 active; DT40 Tdp1-/- hTDP1 cells, no CPT, ATP luminescence, 48 h; Potency, µM (doses to about 46.2 µM), most hits filed as inhibitors; further: nearly all actives have a fitted effect of over 55% in size
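Chicken DT40 Tdp1-/- cells stably complemented with human TDP1 were seeded at 400 cells/well with DMSO in place of 20 nM camptothecin. After compound pinning, cells grew at least 48 hr at 37 °C; viability read by CellTiter-Glo luminescence.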
HT1080-NT tox – kills 2HG-producing HT-1080-NT fibrosarcoma cells. HT-1080-NT fibrosarcoma viability, CellTiter-Glo ATP luminescence, 48 h. Potency, µM (top dose mostly 46.1 µM), usual class: cytotoxic. 1.6% of 360,000 active. AID 686970;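 further: NT is the 2HG producing partner of a matched IDH1 knockdown line; nearly all actives have a fitted effect of over 55% in size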
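A 48-hour cytotoxicity screen used HT-1080-NT cells plated 2 hours before compound delivery. ATP-based CellTiter-Glo luminescence measured viability, normalized to DMSO and no-cell controls.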
IL1B secr inh – inflammasome signaling inhibition, IL-1 beta readout; THP-1 LPS/ATP IL-1B secretion, AlphaLISA, 16 h; stronger effect = lower value; activity change, % at 57.5 µM; 4.7% of 360,000 active; in the data active means activity change below about -50%; inconclusive means mostly about -30% to -49%
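THP-1 cells pretreated 1 hr with compounds (up to 57.5 uM final), then stimulated with LPS (250 ng/mL final) plus ATP (1.25 mM final); secreted IL-1B measured by AlphaLISA after 16 hr, decreased signal indicating inhibition.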
HT1080 IDH1KD tx – HT-1080 IDH1 knockdown cell toxicity (counter line); HT-1080 IDH1 knockdown viability, ATP luminescence, 48 h; Potency, µM (titrated, usually from 46.1 µM), usual class: cytotoxic; 2% of 360,000 active
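After a 2 h attachment period, IDH1KD HT-1080 cells took pin-transferred compound for 48 h at 37 °C; ATP-based luminescence after 10 min room-temperature reagent incubation reported viability.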
ELG1 repair inh – inhibitors of ELG1-dependent DNA repair in HEK293T cells; HEK293T ELG1-luciferase reporter, luminescence, 16 h; DNA damage induced by 5-fluorouridine; Potency, µM (series often up to 46.1 µM), actives largely listed as inhibitors; 2.3% of 330,000 active; further: nearly all actives have a fitted effect of over 55% in size
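Cells (2,000 per well) received 5-fluorouridine plus test compound or DMSO and were incubated 16 hr at 37 °C, 5% CO2. Luciferase activity was read by luminescence 30 min after ONE-Glo addition; signal suppression marked inhibition of damage-induced ELG1 function.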
DT40 TDP1 CPT – growth inhibition of DT40 Tdp1-/-;hTDP1 cells with camptothecin (screen for TDP1 inhibitors) | 12% of 420,000 active | AID 686979 | Potency, µM (doses to about 46.2 µM), usual class: inhibitors | chicken DT40 Tdp1-/-;hTDP1 cells + 20 nM CPT, ATP luminescence, 48 h; further: nearly all actives have a fitted effect of over 55% in size
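Cell growth measured by CellTiter-Glo luminescence after a minimum 48 h, 37 C compound exposure with 20 nM CPT in Tdp1-knockout DT40 cells stably expressing hTDP1, seeded 400/well; qHTS titration format.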
Of the large screens only hits and unclear results are named; the others gave an inactive call; ! = repeats disagree. Hits are enriched below; roughly 19% of the tested compounds scored in any of these assays. Unless noted, the call rests on the fitted dose curve; in most records, active means well fitted curve in the direction sought with a large enough effect; inconclusive means small, poorly fitted or top-dose-only effect, or another doubt; inactive means no such curve, though single readings can be large; an effect the other way counts as inactive or inconclusive.

COc1ccc(-n2cc(CNCC3CCOCC3)c(-c3cccc(F)c3)n2)cc1	DT40 TDP1 no CPT 16.4µM, HT1080-NT tox inconclusive, IL1B secr inh -55.8, DT40 TDP1 CPT inconclusive
O=C(COc1ccccc1F)Nc1ccc(S(=O)(=O)NCc2ccco2)cc1	DT40 TDP1 no CPT 18.4µM, DT40 TDP1 CPT inconclusive
CC(C)(C)C(=O)NC(NC(=O)C(C)(C)C)c1ccc([N+](=O)[O-])cc1	none
CCc1ccccc1N(C(=O)c1snc(C(N)=O)c1N)C(C(=O)NCC1CCCO1)c1c[nH]c2ccccc12 (configuration not stated)	DT40 TDP1 no CPT 21µM, HT1080-NT tox inconclusive, HT1080 IDH1KD tx inconclusive, DT40 TDP1 CPT inconclusive
C=CCc1ccccc1OCC(O)CN1CCN(CCN2C(=O)c3cccc4cccc(c34)C2=O)CC1 (configuration not stated)	DT40 TDP1 no CPT inconclusive, IL1B secr inh -70.5, ELG1 repair inh 20.6µM, DT40 TDP1 CPT inconclusive
COc1cc(NC(=O)N2CCC3(CC2)Nc2ccccc2-n2cccc23)cc(OC)c1OC	DT40 TDP1 no CPT inconclusive, DT40 TDP1 CPT 20.6µM (no result: HT1080-NT tox, IL1B secr inh, HT1080 IDH1KD tx, ELG1 repair inh)
CCc1ccc2c(c1)NC(=O)C2(C)Cc1ccc(C(F)(F)F)o1 (configuration not stated)	DT40 TDP1 no CPT inconclusive, HT1080 IDH1KD tx inconclusive, DT40 TDP1 CPT 23µM (no result: ELG1 repair inh)
Cc1ccccc1OC(=O)CSc1nnc(-c2cccs2)o1	none (no result: HT1080-NT tox, IL1B secr inh, HT1080 IDH1KD tx, ELG1 repair inh)
COc1cc(CN2CCN(C(c3ccccc3)c3ccccc3)CC2)cc(OC)c1OC	DT40 TDP1 no CPT 3.3µM, HT1080 IDH1KD tx inconclusive, ELG1 repair inh inconclusive, DT40 TDP1 CPT 8.2µM
CC1(Cc2ccc(C(F)(F)F)o2)C(=O)Nc2ccc(-c3cccc(C(F)(F)F)c3)cc21 (configuration not stated)	DT40 TDP1 no CPT 12µM, HT1080-NT tox inconclusive, HT1080 IDH1KD tx inconclusive, DT40 TDP1 CPT 15µM (no result: ELG1 repair inh)
Cc1ccc(NS(=O)(=O)c2ccc(C(=O)NCCCN3CCCC3=O)cc2)cc1C	DT40 TDP1 no CPT 23µM, DT40 TDP1 CPT 13µM
CCc1ccc(OCC(=O)N(Cc2ccc(C(C)C)cc2)C2CCS(=O)(=O)C2)cc1 (configuration not stated)	DT40 TDP1 no CPT inconclusive, DT40 TDP1 CPT 16µM (no result: HT1080-NT tox, IL1B secr inh, HT1080 IDH1KD tx, ELG1 repair inh)
CC(=O)N/C(=N\OCc1ccccc1Cl)c1nonc1NC(C)=O	none
COc1ccc(Nc2ccccc2N)cc1	DT40 TDP1 no CPT 21µM, IL1B secr inh -50, HT1080 IDH1KD tx inconclusive, ELG1 repair inh inconclusive, DT40 TDP1 CPT inconclusive
CCC1CCCCN1S(=O)(=O)c1ccc(NC(=O)C2CCN(C(=O)c3ccco3)CC2)cc1 (configuration not stated)	DT40 TDP1 no CPT inconclusive, HT1080-NT tox inconclusive, ELG1 repair inh inconclusive
O=Cc1ccc(O)c2ncccc12	DT40 TDP1 no CPT 0.581µM, HT1080-NT tox 2.31µM, IL1B secr inh -97.5, HT1080 IDH1KD tx 3.66µM, ELG1 repair inh 2.31µM, DT40 TDP1 CPT 0.651µM
CNc1ccc(/C=C/C(=O)c2ccc(C)cc2)cc1[N+](=O)[O-]	DT40 TDP1 no CPT inconclusive, HT1080-NT tox inconclusive, HT1080 IDH1KD tx inconclusive, ELG1 repair inh inconclusive, DT40 TDP1 CPT inconclusive
COc1ccc(/C=N\NC(=O)c2ccccc2OC)cc1COc1c(F)c(F)c(F)c(F)c1F	ELG1 repair inh inconclusive
COc1ccc(NC(=O)N(C)C[C@H]2Oc3ccc(NC(=O)c4ccncc4)cc3C(=O)N([C@H](C)CO)C[C@@H]2C)cc1	none
C=CCNc1nc(-c2ccc(O)c(C(N)=O)c2)cs1	DT40 TDP1 no CPT 18µM, ELG1 repair inh inconclusive, DT40 TDP1 CPT 13µM
OC(CN1CCCCC1)c1cc(-c2ccccc2)on1 (configuration not stated)	none (no result: HT1080-NT tox, IL1B secr inh, HT1080 IDH1KD tx, ELG1 repair inh)
COCCCNC(=S)N/N=C/c1ccc(OC)c(Br)c1	DT40 TDP1 no CPT inconclusive, DT40 TDP1 CPT inconclusive
Cc1ccc(-c2nc(-c3ccc(Cl)cc3)sc2CC(=O)O)c(C)c1	none
COc1ccccc1CNS(=O)(=O)c1ccc2[nH]c3c(c2c1)CCCCC3	DT40 TDP1 no CPT 7.31µM, DT40 TDP1 CPT 10.3µM (no result: HT1080-NT tox, IL1B secr inh, HT1080 IDH1KD tx, ELG1 repair inh)
Oc1ccc(-c2nccc(-c3ccccn3)n2)cc1	IL1B secr inh inconclusive, ELG1 repair inh inconclusive
CN(CC(=O)Nc1cccc(F)c1)C(=O)c1ccc(COc2ccccc2)o1	DT40 TDP1 no CPT inconclusive, DT40 TDP1 CPT inconclusive
CC(=O)NC(Cc1ccc(F)c(F)c1)C(=O)NC1CCN(C(=O)c2ccc(Cl)cc2)CC1 (configuration not stated)	none
N=c1c2c(ncn1CCCO)Oc1ccc3ccccc3c1C2c1ccccc1 (configuration not stated)	DT40 TDP1 no CPT inconclusive, HT1080-NT tox inconclusive, IL1B secr inh -56, HT1080 IDH1KD tx inconclusive, ELG1 repair inh inconclusive, DT40 TDP1 CPT inconclusive
Cc1ccc(NC(=O)c2noc(C(C)C)c2[N+](=O)[O-])cc1	DT40 TDP1 no CPT 18µM, HT1080 IDH1KD tx inconclusive, DT40 TDP1 CPT 13µM
CCOc1ccc2[nH]c(C(=O)N/N=C/c3ccc(OC)cc3)cc2c1	DT40 TDP1 no CPT 0.58µM, HT1080-NT tox 0.92µM, HT1080 IDH1KD tx 1.3µM, ELG1 repair inh inconclusive, DT40 TDP1 CPT 0.58µM
O=C(Nc1ccc(Cc2ccncc2)cc1)C1CCC(N2C(=O)C3C4C=CC(C5CC45)C3C2=O)CC1 (configuration not stated)	DT40 TDP1 no CPT 15µM, HT1080-NT tox inconclusive, HT1080 IDH1KD tx inconclusive, ELG1 repair inh 8.2µM, DT40 TDP1 CPT 18µM
CCOCCn1c(CN2CCN(CC)CC2)nc2c1c(=O)n(C)c(=O)n2C	none
O=[N+]([O-])c1cc([N+](=O)[O-])c(Oc2cc(F)cc(F)c2)cc1NN1CCCCC1	DT40 TDP1 CPT 18.4µM
CC(C)N1CCCC(C)(C(=O)Nc2nc3ccccc3[nH]2)C1 (configuration not stated)	HT1080-NT tox inconclusive (no result: ELG1 repair inh)
COc1ccc(CC(N)c2csc(Nc3nncc4ccccc34)n2)cc1 (configuration not stated)	DT40 TDP1 no CPT 18µM, HT1080-NT tox inconclusive, HT1080 IDH1KD tx inconclusive, DT40 TDP1 CPT inconclusive (no result: ELG1 repair inh)
CCCCn1nnc(NC(=S)NC(=O)c2ccc(OCC)c([N+](=O)[O-])c2)n1	DT40 TDP1 no CPT 21µM, DT40 TDP1 CPT inconclusive
COc1ccc(C(=O)N/N=C/c2ccc(OC)c(COc3ccc(F)cc3F)c2)cc1	DT40 TDP1 no CPT 18.4µM, ELG1 repair inh 9.2µM, DT40 TDP1 CPT inconclusive
